# High-throughput results from PubChem.
# Tau fibril FP: blocks human tau fibril formation measured by polarization; P10636; K18 P301L tau heparin fibrillization, Alexa594 FP, 6 h; Potency, µM (top dose mostly 57.7 µM), without a hit: at the top dose activity, negative = inhibition, most hits filed as inhibitors; 0.39% of 280,000 active; also: nearly all actives have a fitted effect of over 55% in size
# Target sequence (P10636 561-689 P618L limits assumed): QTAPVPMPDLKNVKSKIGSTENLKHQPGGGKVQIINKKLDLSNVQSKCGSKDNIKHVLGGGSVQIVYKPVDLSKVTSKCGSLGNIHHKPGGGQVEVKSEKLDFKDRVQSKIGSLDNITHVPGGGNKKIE
#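 Heparin (20 uM) drove fibril formation of recombinant tau K18 P301L, 15 uM unlabeled with 0.24 uM Alexa 594 label, for 6 hr at 37 C in 100 mM sodium acetate pH 7. Fluorescence polarization (555/632 nm) read 1 hr after 30 uM ThT.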
# KDM4E inh: blocks human JMJD2E demethylase activity | 1.6% of 230,000 active | JMJD2E catalytic domain, FDH-coupled NADH fluorescence (FDH is formaldehyde dehydrogenase) | AID 2147 | Potency, µM (series often up to 57.1 µM), for the others: at the top dose activity change, negative = inhibition, usual class: inhibitors | B2RXH2; active = well fitted inhibition curve with a large enough effect, not every such curve was filed as active; inconclusive = small, poorly fitted or top-dose-only effect, or another doubt; inactive = no such curve, though single readings can be large or run the other way;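 also: 0% = wells with enzyme and -100% = buffer wells without enzyme; nearly all actives have a fitted effect of over 50% in size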
# GoLoco inh red: RGS12 GoLoco-Gai1 interaction inhibition. 0.44% of 230,000 active. Potency, µM (titrated, usually from 61.6 µM), for inactives: at the highest dose activity, negative = inhibition, hits mostly inhibitors. P63096. Gai1:RGS12 GoLoco peptide FP, rhodamine, 10 min; active = well fitted inhibition curve with a large enough effect, not every such curve was filed as active; inactive = no such curve, though single readings can be large or run the other way; also: nearly all actives have a fitted effect of over 30% in size
# Target sequence (P63096 whole entry, looked up): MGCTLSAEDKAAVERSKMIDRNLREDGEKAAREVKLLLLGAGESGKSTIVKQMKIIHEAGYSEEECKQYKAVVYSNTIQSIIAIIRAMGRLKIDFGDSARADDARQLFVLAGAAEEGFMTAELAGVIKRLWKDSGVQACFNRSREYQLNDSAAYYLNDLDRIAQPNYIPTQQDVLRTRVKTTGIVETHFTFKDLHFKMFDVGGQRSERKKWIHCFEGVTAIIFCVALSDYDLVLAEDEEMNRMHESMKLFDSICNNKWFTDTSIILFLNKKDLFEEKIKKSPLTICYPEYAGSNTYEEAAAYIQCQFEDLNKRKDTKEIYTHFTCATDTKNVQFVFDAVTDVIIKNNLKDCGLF
# Tau fibril ThT: tau fibrillization inhibition (ThT binding); P10636; recombinant tau K18 P301L, heparin-induced fibrillization, ThT fluorescence; Potency, µM (titrated, usually from 57.4 µM), without a hit: at the top dose activity, negative = inhibition, usual class: inhibitors; 2.1% of 270,000 active; also: nearly all actives have a fitted effect of over 55% in size
#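 Using a mix of unlabeled (15 uM) and Alexa 594-labeled (0.24 uM) tau K18 P301L, heparin-triggered fibrillization over 6 hr at 37 C was scored by ThT fluorescence.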
# Tau fluor cs: counter-screen for tau fibril formation inhibitors. tau K18 P301L Alexa594 fluorescence, heparin fibrillization. Potency, µM (highest dose often 57.7 µM), for the others: at the top dose activity change, negative = decrease. 0.93% of 280,000 active. AID 1463; also: nearly all actives have a fitted effect of over 55% in size
#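 Human tau K18 P301L (15 uM unlabeled, 0.24 uM Alexa 594-labeled) in 100 mM sodium acetate pH 7 with 20 uM heparin, 6 hr at 37 C. ThT 30 uM added, 1 hr ambient; Alexa 594 FP and total fluorescence read at 555/632 nm.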
# Numbers without * were called inactive; ? = inconclusive; . = not tested or not shown; ! = not confirmed by another sample; [ ] = another dose, or the depositor's remark. Only some compounds are listed: those with a hit (about 3.4% of all), similar ones and a draw of the others. Unless noted, calls follow the shape of the dose curve; as a rule, active = well fitted curve in the direction sought with a large enough effect; inconclusive = small, poorly fitted or top-dose-only effect, or another doubt; inactive = no such curve, though single readings can be large; an effect the other way counts as inactive or inconclusive. Unless noted, % is scaled to controls: 0 for no effect and ±100 for the full control effect; potency is read from the fitted curve at half-maximal effect.
SMILES,Tau fibril FP,KDM4E inh,GoLoco inh red,Tau fibril ThT,Tau fluor cs
O=C(Nc1ccc(Cl)c(Cl)c1)Nc1ccccc1NS(=O)(=O)c1cccs1,14.1µM*,0.4%,-3.8%,?,7.08µM*[quencher]
Cc1cc(Nc2ccc(F)cc2F)nc(-n2nc(C)cc2C)n1,4.6%,.,.,-5.4%,-5.7%
COc1ccc2c(c1)OC/C(=C\c1ccc(OC)c(O)c1)C2=O,-4.7%,20µM*,3.3%,4.47µM*,?
CN=c1scc(C)n1/N=C/c1ccc(O)c(O)c1O,25.1µM*,7.94µM*,-0.8%,7.08µM*,?
CC1OC(OCC2OC(Oc3c(-c4ccc(O)c(O)c4)oc4cc(O)cc(O)c4c3=O)C(O)C(O)C2O)C(O)C(O)C1O (centres undefined),-13.7%,11.2µM*,5.6%,?,-16.7%
CCOc1ccc(C(=O)Nc2nnc(S(=O)(=O)N(CC)c3ccccc3C)s2)cc1,-10.0%,.,.,?,?
Cn1ccnc1Sc1cc(NCCCO)c([N+](=O)[O-])c2nonc12,-13.2%,1.3%,-12.4%,4.47µM*,?
COc1ccc(Nc2sc(C(=O)c3ccc(Cl)cc3)c(N)c2C(=O)Nc2ccccc2OC)cc1,-1.8%,-3.0%,-11.1%,22.4µM*,?
CC1=C(c2ccc(C(C)C)cc2)S(=O)(=O)NC1=NCc1ccccc1Br,?,.,.,6.8%,-10.2%
O=c1[nH]c(=O)c2nnc(N/N=C\c3ccc(O)cc3)nc2[nH]1,-1.0%,3.2%,-7.9%,3.98µM*,-10.2%
CN(O)/C=C1\C(=O)Nc2ccccc21,?,-28.8%,-11.3%,?,-20.4%
CC(=O)C1=C(C)OC2(O)c3ccccc3C(=O)C12O (centres undefined),?,?,7.7%,2.24µM*,-12.6%
CCCCN(CC)C(=O)c1nn(C)c2c1CSc1ccccc1-2,?,.,.,-7.5%,14.1µM*[quencher]
Cc1noc(C)c1-c1nccc(NCc2ccccc2)n1,.,.,7.08µM*,.,.
CC(=O)c1ccc(NC(=O)C2CC(=O)N(Cc3ccccc3)C2)cc1 (centres undefined),-0.6%,-3.8%,-5.6%,8.91µM*,-17.2%
COc1ccc(-c2coc3cc(O)ccc3c2=O)c(OC)c1O,1.7%,?,4.7%,-9.7%,-9.0%
Cc1ccc(Nc2nc(C(N)=O)c(NC(=O)c3ccccc3Br)s2)cc1,0.6%,.,.,?,?
COc1cc(/C=C2/SC(=S)N(C)C2=O)ccc1OC(=O)c1ccco1,1.7%,-9.6%,116.3%,?,-3.7%
CNC(=O)Nc1cccc(-c2ccnc(C)n2)c1,-4.2%,0.1%,5.4%,-4.0%,-7.4%
O=C(Oc1ccccc1)C1O[C@@H]1c1ccccc1 (some centres undefined),-12.8%,-4.8%,-3.3%,-12.0%,-9.7%
CCCNC(=O)c1ccc(-n2c(-c3ccccc3)cc3c2CCCCC3)cc1,?,.,.,5.2%,?
Cc1[nH]n(C(N)=S)c(=O)c1C(c1ccccc1)C(C#N)C#N (centres undefined),-7.3%,-5.5%,2.1%,?,-20.7%
CN1CCC/C1=C1/C(=O)N(c2ccccc2)N=C1NC(=O)Nc1cccc(Cl)c1,?,-6.6%,5.7%,8.91µM*,?
CC/C=C\C/C=C\C/C=C\CCCCCCCC(=O)O,?,?,-23.0%,28.2µM*!,-15.4%
Nc1ccc2c(c1)C(=O)C(=O)c1ccccc1-2,4.0%,-0.5%,-64.1%,-2.4%,-4.2%
SMILES,Tau fibril FP,KDM4E inh,GoLoco inh red,Tau fibril ThT,Tau fluor cs
FC(F)(F)c1ccccc1-c1nc(NCCN2CCOCC2)c2ccccc2n1,.,.,0.3%,.,.
O=C(Nc1cccc(C(F)(F)F)c1)c1ccc2nc(-c3ccco3)c(-c3ccco3)nc2c1,?,14.1µM*,48.7%,14.1µM*,15.8µM*[quencher]
Cc1ccc(CN(Cc2cc3cc4c(cc3[nH]c2=O)OCCO4)Cc2nnnn2Cc2ccco2)cc1,?,?,167.5%,35.5µM*,-28.5%
COC(=O)c1c(-c2cccs2)csc1NC(=O)c1ccc(OC)c(OC)c1,?,.,.,?,-20.0%
C=CCn1c(C)cc(C2=NNC(=Nc3ccc(C)cc3)SC2)c1C,1.4%,-6.3%,10.7%,?,-19.6%
N#Cc1c(/N=C/c2cccs2)sc2c1CCC2,-2.6%,-2.3%,-4.4%,2.82µM*,-23.2%
CCC1CN(C(=O)NCc2ccc(C)cc2)c2ccccc2O1 (centres undefined),?,.,.,?,15.8µM*[quencher]
Nc1c2c(nc3ccc(Br)cc13)N(c1ccccc1)CC2,18.6%,?,-5.8%,?,14.1µM*[quencher]
CCc1nn2c(=O)cc(COC(=O)Cc3ccccc3)nc2s1,-1.5%,.,.,-3.3%,-3.3%
Cc1nn(-c2nc(-c3ccc(F)cc3)cc(C(F)(F)F)n2)c(C)c1Cl,-4.2%,.,.,?,-22.1%
CCOc1ccc(S(=O)(=O)N2CCN(c3cc(Cl)ccc3Cl)CC2)c2ccccc12,?,.,.,-10.2%,-19.4%
CCOc1ccc(-c2[nH]ncc2Oc2ccccc2OCC)c(O)c1,-14.6%,-21.9%,-8.4%,?,14.1µM*[quencher]
O=C1CC(c2ccc(O)c(O)c2)Oc2c1ccc(O)c2O (centres undefined),?,6.31µM*,2.9%,15.8µM*,?
COc1ccc(OC)c(C2C(C#N)=C(N)Oc3c2c(C)nn3-c2cccc(Cl)c2)c1 (centres undefined),-0.9%,?,0.0%,12.6µM*,?
COc1cc(/C=C2/C(C)=C(C#N)c3nc(N)c(C#N)c(C)c32)ccc1OCC(=O)O,?,?,156.7%,14.1µM*,?
COc1ccc(CCNC(=O)CCCn2nc(C)c3sc4ccccc4c3c2=O)c(OC)c1,-17.9%,.,.,7.8%,-3.6%
Cc1ccc(NC(=O)c2cc(=O)c3ccccc3o2)cc1S(=O)(=O)N1CCCCC1,?,-4.7%,13.7%,-15.8%,?
Cc1ccc(Cl)cc1NC(=O)N1CCC(CN2CCc3ccccc3C2)CC1,-6.4%,.,.,1.3%,-1.8%
COc1ccc(-c2noc(CCC(=O)N(C)c3cc(Cl)ccc3OC)n2)cc1,-7.3%,.,.,?,-24.1%
CC1=C(c2ccc(C)c(C)c2)S(=O)(=O)N=C1N1CCC(C(=O)N2CCC(C)CC2)CC1,5.2%,.,.,-7.2%,7.1%
C=CCN1C=C2C(=O)C(C)(OC(=O)c3cccs3)C(=O)C=C2C=C1CCCC(=O)OC (centres undefined),?,15.8µM*!,-1.1%[14.2 µM],?,-0.2%[11.6 µM]
CN(C)c1ccc(NC(=O)C(=O)C2C(=O)Nc3ccccc32)cc1 (centres undefined),6.4%,-19.1%,5.3%,14.1µM*,-21.3%
COc1ccc(C(=O)NCCc2sc(-c3cccc(F)c3)nc2C)cc1,-0.1%,.,.,?,-7.3%
CCc1cc(C(=O)Cc2cnn(-c3ccccc3)c2)c(O)cc1O,?,?,-3.2%,?,?
